Measured values from PubChem BioAssay (EPA / NIEHS).
Records with an inconclusive call do not appear. Active and inactive are the calls of the source. How the source made its calls: active means hit-call score of the fitted dose curve at least 0.9, where 1 is the maximum; inconclusive means response in the unintended direction; inactive means score below 0.9.

Experiments:
[1] = biological target: human Adrenergic, Beta 1 Receptor (Adrb1), ADRB1 (gene 153) (UniProt P08588); assay: NVS_GPCR_hAdrb1: NovaScreen (NVS) G Protein-Coupled Receptor Assay for human Adrenergic, Beta 1 Receptor (Adrb1) (AID 2283258)
Summary of the method: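 Membranes/protein extracted from human neuroepithelioma cells, radioligand competition binding read by filtration and scintillation 2 h post-dose. Single 25 uM duplicate screen, then concentration-response follow-up; DMSO as negative control.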

[2] = biological target: Beta-2 adrenergic receptor (Homo sapiens) (UniProt P07550); assay: NVS_GPCR_hAdrb2: NovaScreen (NVS) G Protein-Coupled Receptor Assay for human Adrenergic, Beta 2 Receptor (Adrb2) (AID 2283261)
Summary of the method: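 Compounds screened in duplicate at 25 uM, then actives in concentration series. Human beta-2 receptor from CHO material, cell-free; radioligand displacement after 1 h measured by filtration and scintillation against DMSO baseline.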

[3] = biological target: human Adrenergic, Beta 3 Receptor (Adrb3), ADRB3 (gene 155) (UniProt P13945); assay: NVS_GPCR_hAdrb3: NovaScreen (NVS) G Protein-Coupled Receptor Assay for human Adrenergic, Beta 3 Receptor (Adrb3) (AID 2283262)
Summary of the method: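 A cell-free filter binding assay read by scintillation counting, with displacement of a specific radioligand measured after 1 hour. The receptor source was SK-N-MC extracts (cells pretreated with isoproterenol and 8-bromo-cAMP). Compounds were first tested at 25 uM in duplicate and then in concentration series.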

[4] = biological target: human Adenosine A1 Receptor (AdoRA1), ADORA1 (gene 134) (UniProt P30542); assay: NVS_GPCR_hAdoRA1: NovaScreen (NVS) G Protein-Coupled Receptor Assay for human Adenosine A1 Receptor (AdoRA1) (AID 2283254)
Summary of the method: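 Each chemical is first tested twice at 25 uM, actives later in dilution series, against a radioligand bound to human cortex membranes; after 1 h, filter-retained counts are compared with DMSO controls, lower signal indicating displacement.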

[5] = biological target: guinea pig Leukotriene D4 Receptor (LTD4), CYSLTR1 (gene 100135514) (UniProt Q2NNR5); assay: NVS_GPCR_gLTD4: NovaScreen (NVS) G Protein-Coupled Receptor Assay for guinea pig Leukotriene D4 Receptor (LTD4) (AID 2283248)
Summary of the method: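 Guinea pig lung membrane preparation; bound radioligand measured by filter scintillation after 1 h, loss of signal versus DMSO marking displacement. Compounds tested at 25 uM in duplicate, hits retested to max 50 uM.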

[6] = biological target: human Serotonin, 5-Hydroxytryptamine Receptor 2A (5HT2A), HTR2A (gene 3356) (UniProt P28223); assay: NVS_GPCR_h5HT2A: NovaScreen (NVS) G Protein-Coupled Receptor Assay for human Serotonin, 5-Hydroxytryptamine Receptor 2A (5HT2A) (AID 2283249)
Summary of the method: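 Radioligand displacement on human cortex tissue extract, counted by filtration and scintillation 1.5 h post-dosing. Initial single-concentration screen at 25 uM in duplicate, concentration series in follow-up; DMSO as baseline.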

[7] = tested on: guinea pig Muscarinic, Peripheral (Mperiperal) Receptor, Non-selective Binding, gene 100379235; assay: NVS_GPCR_gMPeripheral_NonSelective: NovaScreen (NVS) G Protein-Coupled Receptor Assay for guinea pig Muscarinic, Peripheral (Mperiperal) Receptor, Non-selective Binding (AID 2283250)
Summary of the method: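 Screened in duplicate at 25 uM, hits retested in concentration series to 50 uM max, using bladder membrane radioligand displacement from guinea pig. Filtration and scintillation counting 1 h post-dose, fitted relative to DMSO.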

[8] = biological target: human Serotonin, 5-Hydroxytryptamine Receptor 5A (5HT5A), HTR5A (gene 3361) (UniProt P47898); assay: NVS_GPCR_h5HT5A: NovaScreen (NVS) G Protein-Coupled Receptor Assay for human Serotonin, 5-Hydroxytryptamine Receptor 5A (5HT5A) (AID 2283251)
Summary of the method: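 Membranes from HEK293 cells, radioligand binding read by filtration and scintillation after 1 h. Single-concentration duplicate testing at 25 uM, then concentration-response for actives; positive-direction fitting relative to DMSO.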

[9] = biological target: human Serotonin, 5-Hydroxytryptamine Receptor 6 (5HT6), HTR6 (gene 3362) (UniProt P50406); assay: NVS_GPCR_h5HT6: NovaScreen (NVS) G Protein-Coupled Receptor Assay for human Serotonin, 5-Hydroxytryptamine Receptor 6 (5HT6) (AID 2283253)
Summary of the method: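 Filter scintillation counting of radioligand displacement from HEK293-expressed 5HT6, 1 hour post-dose, with loss of signal relative to DMSO. Single 25 uM duplicates first, with concentration series for confirmation.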

[10] = biological target: human Serotonin, 5-Hydroxytryptamine Receptor 7 (5HT7), HTR7 (gene 3363) (UniProt P34969); assay: NVS_GPCR_h5HT7: NovaScreen (NVS) G Protein-Coupled Receptor Assay for human Serotonin, 5-Hydroxytryptamine Receptor 7 (5HT7) (AID 2283255);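 further: hits reduce specific radioligand binding relative to DMSO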
Summary of the method: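 Filter-bound radioactivity counted after 1 h, with loss of specific radioligand binding fitted against DMSO. Membrane protein came from CHO cells expressing human 5HT7. Chemicals were tested first at 25 uM in duplicate, then in concentration series if active.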

[11] = biological target: human Adenosine A2a Receptor (AdoRA2a), ADORA2A (gene 135) (UniProt P29274); assay: NVS_GPCR_hAdoRA2a: NovaScreen (NVS) G Protein-Coupled Receptor Assay for human Adenosine A2a Receptor (AdoRA2a) (AID 2283256)
Summary of the method: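 Compounds screened in duplicate at 25 uM, with actives followed up in concentration series, for displacement of a radioligand from HEK293-derived receptor protein. Bound counts read by filter scintillation at 1.5 hours, DMSO as baseline.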

[12] = biological target: human Adrenergic, Alpha 2A Receptor (Adra2A), ADRA2A (gene 150) (UniProt P08913); assay: NVS_GPCR_hAdra2A: NovaScreen (NVS) G Protein-Coupled Receptor Assay for human Adrenergic, Alpha 2A Receptor (Adra2A) (AID 2283257)
Summary of the method: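 Displacement of a specific radioligand from HT29 membrane protein was counted by filter scintillation after 1 h. Compounds were screened in duplicate at 25 uM, and actives were retested in concentration series. Fitting was positive-direction against DMSO.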

[13] = biological target: human Adrenergic, Alpha 2c Receptor (Adra2C), ADRA2C (gene 152) (UniProt P18825); assay: NVS_GPCR_hAdra2C: NovaScreen (NVS) G Protein-Coupled Receptor Assay for human Adrenergic, Alpha 2c Receptor (Adra2C) (AID 2283259)
Summary of the method: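 Screened first in duplicate at 25 uM, with actives then run as concentration series. Membranes from Sf9 cells were exposed for 1 h, and displacement of radioligand was counted after filtration, using DMSO as baseline.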

[14] = biological target: Type-1 angiotensin II receptor (Homo sapiens) (UniProt P30556); assay: NVS_GPCR_hAT1: NovaScreen (NVS) G Protein-Coupled Receptor Assay for human Angiotensin II receptor type 1 (AT1) (AID 2283263)
Summary of the method: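 Hits from a 25 uM duplicate screen (threshold e.g. 30% inhibition) were run in concentration-response with 50 uM top concentration. Displacement of specific radioligand from KAN-TS membrane preparations measured after 3 h by filter scintillation, DMSO as baseline.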

[15] = biological target: human Dopamine Receptor D4.4 (DRD4.4), DRD4 (gene 1815) (UniProt P21917); assay: NVS_GPCR_hDRD4.4: NovaScreen (NVS) G Protein-Coupled Receptor Assay for human Dopamine Receptor D4.4 (DRD4.4) (AID 2283264)
Summary of the method: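 Filter-binding assay with a tritiated or iodinated ligand, cell-free receptor prepared from CHO, 1 hour. Loss of bound radioactivity versus DMSO; single 25 uM duplicate screen, then concentration-response for actives.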

[16] = biological target: human Dopamine Receptor D2 (DRD2), DRD2 (gene 1813) (UniProt P14416); assay: NVS_GPCR_hDRD2s: NovaScreen (NVS) G Protein-Coupled Receptor Assay for human Dopamine Receptor D2 (DRD2) (AID 2283266)
Summary of the method: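 Test compound (25 uM, duplicate in the primary screen; concentration series at follow-up) competed with radioligand for human DRD2 in CHO-derived membrane protein. Filter-based scintillation counting was done 1.5 hours after dosing, with loss of signal analysed against DMSO.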

[17] = biological target: human Histamine 1 Receptor (H1), HRH1 (gene 3269) (UniProt P35367); assay: NVS_GPCR_hH1: NovaScreen (NVS) G Protein-Coupled Receptor Assay for human Histamine 1 Receptor (H1) (AID 2283268)
Summary of the method: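 Filter-based scintillation detection of radioligand binding to human H1, 1 h incubation; chemicals screened in duplicate at 25 uM, then concentration-response; signal loss relative to DMSO taken as activity.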

[18] = biological target: human Endothelin Receptor Type A (ETA), EDNRA (gene 1909) (UniProt P25101); assay: NVS_GPCR_hETA: NovaScreen (NVS) G Protein-Coupled Receptor Assay for human Endothelin Receptor Type A (ETA) (AID 2283265)
Summary of the method: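 Binding of radioligand to membrane protein extracted from SH-SY5Y cells was read by filtration and scintillation after 3 h. Compounds were screened at 25 uM in duplicate, with hits followed up in singleton concentration series to 50 uM.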

[19] = biological target: human Endothelin Receptor Type B (ETB), EDNRB (gene 1910) (UniProt P24530); assay: NVS_GPCR_hETB: NovaScreen (NVS) G Protein-Coupled Receptor Assay for human Endothelin Receptor Type B (ETB) (AID 2283267)
Summary of the method: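 Filter-based scintillation readout of radioligand displacement, 4 h, using membranes from human astrocytoma cells. Actives from a 25 uM duplicate screen were retested in concentration-response (top 50 uM) relative to DMSO baseline.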

Measured: AC50

Chain of human Adrenergic, Beta 1 Receptor (Adrb1), ADRB1 (gene 153) (P08588 whole entry, looked up): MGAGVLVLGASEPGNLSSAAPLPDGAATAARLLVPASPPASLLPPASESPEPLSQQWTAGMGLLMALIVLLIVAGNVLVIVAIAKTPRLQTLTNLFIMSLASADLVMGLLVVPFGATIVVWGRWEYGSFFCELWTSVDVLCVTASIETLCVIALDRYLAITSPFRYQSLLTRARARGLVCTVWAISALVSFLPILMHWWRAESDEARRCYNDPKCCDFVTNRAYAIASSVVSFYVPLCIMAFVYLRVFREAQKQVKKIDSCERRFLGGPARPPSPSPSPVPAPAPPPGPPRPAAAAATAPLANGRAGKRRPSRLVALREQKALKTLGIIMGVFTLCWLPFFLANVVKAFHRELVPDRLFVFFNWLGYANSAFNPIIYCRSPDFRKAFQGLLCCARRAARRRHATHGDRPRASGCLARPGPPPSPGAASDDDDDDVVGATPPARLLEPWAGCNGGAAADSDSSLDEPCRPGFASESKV
Chain of human Serotonin, 5-Hydroxytryptamine Receptor 6 (5HT6), HTR6 (gene 3362) (P50406 whole entry, looked up): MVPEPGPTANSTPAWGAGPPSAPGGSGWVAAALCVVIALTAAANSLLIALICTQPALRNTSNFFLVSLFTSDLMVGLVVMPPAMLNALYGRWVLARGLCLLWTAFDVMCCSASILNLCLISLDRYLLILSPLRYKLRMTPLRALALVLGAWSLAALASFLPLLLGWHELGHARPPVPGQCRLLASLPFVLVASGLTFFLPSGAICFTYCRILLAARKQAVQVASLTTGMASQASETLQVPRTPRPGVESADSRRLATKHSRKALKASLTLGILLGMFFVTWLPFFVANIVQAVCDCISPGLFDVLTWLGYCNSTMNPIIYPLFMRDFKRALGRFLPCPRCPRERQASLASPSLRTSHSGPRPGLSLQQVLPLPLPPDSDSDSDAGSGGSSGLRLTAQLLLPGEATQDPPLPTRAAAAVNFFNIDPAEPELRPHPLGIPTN
Chain of human Adenosine A1 Receptor (AdoRA1), ADORA1 (gene 134) (P30542 whole entry, looked up): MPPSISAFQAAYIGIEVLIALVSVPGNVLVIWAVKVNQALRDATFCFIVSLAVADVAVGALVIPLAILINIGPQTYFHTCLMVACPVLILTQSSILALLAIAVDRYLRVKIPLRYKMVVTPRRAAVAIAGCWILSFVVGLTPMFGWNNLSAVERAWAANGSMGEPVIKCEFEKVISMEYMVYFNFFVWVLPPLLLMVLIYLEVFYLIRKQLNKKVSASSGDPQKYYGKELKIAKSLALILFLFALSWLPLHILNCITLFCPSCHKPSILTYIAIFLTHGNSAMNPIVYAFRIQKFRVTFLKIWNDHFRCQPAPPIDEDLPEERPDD
Chain of Beta-2 adrenergic receptor (Homo sapiens) (P07550 whole entry, looked up): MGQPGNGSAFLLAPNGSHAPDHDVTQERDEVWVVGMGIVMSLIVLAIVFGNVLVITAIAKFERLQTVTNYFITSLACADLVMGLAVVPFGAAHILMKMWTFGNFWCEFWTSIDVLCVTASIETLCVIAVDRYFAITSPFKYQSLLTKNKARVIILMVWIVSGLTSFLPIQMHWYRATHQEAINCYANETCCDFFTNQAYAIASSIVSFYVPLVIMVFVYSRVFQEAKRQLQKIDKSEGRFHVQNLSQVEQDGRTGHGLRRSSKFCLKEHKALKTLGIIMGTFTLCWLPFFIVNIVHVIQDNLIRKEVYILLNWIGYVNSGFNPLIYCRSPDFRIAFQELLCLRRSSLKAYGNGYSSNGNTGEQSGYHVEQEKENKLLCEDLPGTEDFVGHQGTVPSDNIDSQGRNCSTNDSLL
Chain of human Adrenergic, Alpha 2c Receptor (Adra2C), ADRA2C (gene 152) (P18825 whole entry, looked up): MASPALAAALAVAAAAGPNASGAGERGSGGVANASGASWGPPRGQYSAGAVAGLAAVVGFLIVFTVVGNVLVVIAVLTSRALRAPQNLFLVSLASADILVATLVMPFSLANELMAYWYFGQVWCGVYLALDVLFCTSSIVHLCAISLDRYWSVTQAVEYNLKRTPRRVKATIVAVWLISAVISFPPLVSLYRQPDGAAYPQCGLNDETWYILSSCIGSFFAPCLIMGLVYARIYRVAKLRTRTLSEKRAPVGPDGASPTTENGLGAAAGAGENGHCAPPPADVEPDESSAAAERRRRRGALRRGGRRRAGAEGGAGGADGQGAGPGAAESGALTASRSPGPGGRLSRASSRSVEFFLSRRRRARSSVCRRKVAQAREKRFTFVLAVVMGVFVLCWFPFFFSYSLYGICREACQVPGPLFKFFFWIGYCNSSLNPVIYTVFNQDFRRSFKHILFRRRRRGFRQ
Chain of Type-1 angiotensin II receptor (Homo sapiens) (P30556 whole entry, looked up): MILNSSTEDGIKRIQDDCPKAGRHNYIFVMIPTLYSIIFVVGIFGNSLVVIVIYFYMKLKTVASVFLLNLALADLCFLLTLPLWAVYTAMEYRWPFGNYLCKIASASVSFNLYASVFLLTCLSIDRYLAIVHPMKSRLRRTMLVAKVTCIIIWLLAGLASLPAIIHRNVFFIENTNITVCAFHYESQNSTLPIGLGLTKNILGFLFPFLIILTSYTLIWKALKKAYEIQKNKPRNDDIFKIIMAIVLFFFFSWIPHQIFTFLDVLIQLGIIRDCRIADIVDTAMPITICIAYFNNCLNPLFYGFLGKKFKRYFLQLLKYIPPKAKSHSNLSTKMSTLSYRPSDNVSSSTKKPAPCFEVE
Chain of human Histamine 1 Receptor (H1), HRH1 (gene 3269) (P35367 whole entry, looked up): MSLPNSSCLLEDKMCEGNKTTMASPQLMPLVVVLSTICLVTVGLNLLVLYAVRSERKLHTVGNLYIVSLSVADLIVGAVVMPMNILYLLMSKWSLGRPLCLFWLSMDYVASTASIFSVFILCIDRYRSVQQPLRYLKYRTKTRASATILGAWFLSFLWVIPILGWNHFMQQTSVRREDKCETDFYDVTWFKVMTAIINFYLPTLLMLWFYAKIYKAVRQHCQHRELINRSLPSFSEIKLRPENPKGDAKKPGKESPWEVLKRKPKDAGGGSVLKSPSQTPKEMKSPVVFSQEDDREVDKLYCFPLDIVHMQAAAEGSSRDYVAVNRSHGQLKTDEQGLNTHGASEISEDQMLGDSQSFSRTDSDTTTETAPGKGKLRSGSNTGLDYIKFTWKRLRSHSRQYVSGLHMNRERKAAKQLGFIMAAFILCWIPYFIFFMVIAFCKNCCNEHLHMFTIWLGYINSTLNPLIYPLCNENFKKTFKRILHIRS
Chain of guinea pig Leukotriene D4 Receptor (LTD4), CYSLTR1 (gene 100135514) (Q2NNR5 whole entry, looked up): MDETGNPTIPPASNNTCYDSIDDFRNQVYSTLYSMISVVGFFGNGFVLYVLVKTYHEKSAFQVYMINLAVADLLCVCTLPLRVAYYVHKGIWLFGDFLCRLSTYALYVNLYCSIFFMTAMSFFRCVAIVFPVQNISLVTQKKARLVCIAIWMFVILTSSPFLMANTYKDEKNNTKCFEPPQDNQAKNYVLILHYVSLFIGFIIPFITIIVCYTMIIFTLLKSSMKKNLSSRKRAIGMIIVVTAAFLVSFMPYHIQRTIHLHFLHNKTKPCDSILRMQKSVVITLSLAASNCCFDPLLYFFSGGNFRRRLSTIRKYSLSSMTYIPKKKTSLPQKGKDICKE
Chain of human Adrenergic, Alpha 2A Receptor (Adra2A), ADRA2A (gene 150) (P08913 whole entry, looked up): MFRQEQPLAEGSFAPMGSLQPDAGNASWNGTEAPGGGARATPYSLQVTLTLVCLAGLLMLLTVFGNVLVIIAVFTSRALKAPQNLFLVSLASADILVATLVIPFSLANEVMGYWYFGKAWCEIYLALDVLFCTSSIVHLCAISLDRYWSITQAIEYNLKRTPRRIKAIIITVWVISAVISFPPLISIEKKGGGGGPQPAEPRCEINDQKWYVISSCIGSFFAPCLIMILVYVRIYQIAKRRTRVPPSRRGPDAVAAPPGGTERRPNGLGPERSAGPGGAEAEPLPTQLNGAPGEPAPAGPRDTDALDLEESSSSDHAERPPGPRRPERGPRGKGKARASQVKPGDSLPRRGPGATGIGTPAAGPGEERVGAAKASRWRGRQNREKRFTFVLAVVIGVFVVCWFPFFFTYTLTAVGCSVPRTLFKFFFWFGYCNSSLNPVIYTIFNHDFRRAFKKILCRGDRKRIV
Chain of human Dopamine Receptor D2 (DRD2), DRD2 (gene 1813) (P14416 whole entry, looked up): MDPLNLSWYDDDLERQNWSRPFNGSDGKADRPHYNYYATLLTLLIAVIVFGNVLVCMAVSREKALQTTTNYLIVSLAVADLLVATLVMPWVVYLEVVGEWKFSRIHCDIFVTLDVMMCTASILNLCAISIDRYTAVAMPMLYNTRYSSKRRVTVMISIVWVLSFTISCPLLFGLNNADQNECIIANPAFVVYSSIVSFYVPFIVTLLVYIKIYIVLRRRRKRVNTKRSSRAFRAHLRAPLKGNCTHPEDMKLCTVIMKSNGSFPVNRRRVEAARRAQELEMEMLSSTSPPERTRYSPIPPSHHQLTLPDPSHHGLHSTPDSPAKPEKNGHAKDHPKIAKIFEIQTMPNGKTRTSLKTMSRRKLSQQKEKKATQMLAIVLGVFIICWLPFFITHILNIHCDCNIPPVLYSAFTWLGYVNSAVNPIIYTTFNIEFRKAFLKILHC
Chain of human Serotonin, 5-Hydroxytryptamine Receptor 7 (5HT7), HTR7 (gene 3363) (P34969 whole entry, looked up): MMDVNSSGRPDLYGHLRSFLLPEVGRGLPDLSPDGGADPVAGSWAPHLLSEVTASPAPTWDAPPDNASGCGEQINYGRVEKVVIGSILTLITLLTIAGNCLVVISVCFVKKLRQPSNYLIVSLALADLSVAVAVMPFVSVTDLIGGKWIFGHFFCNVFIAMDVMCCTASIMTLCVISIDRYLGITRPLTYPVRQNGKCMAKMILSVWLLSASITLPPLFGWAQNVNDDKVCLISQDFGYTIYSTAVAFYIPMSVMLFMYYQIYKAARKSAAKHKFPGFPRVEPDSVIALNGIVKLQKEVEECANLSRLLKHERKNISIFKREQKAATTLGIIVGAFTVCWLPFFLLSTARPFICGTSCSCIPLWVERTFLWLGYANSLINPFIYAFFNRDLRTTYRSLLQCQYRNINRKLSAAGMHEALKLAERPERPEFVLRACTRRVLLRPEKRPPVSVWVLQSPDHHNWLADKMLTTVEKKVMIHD

O=C(O)Cc1ccccc1Nc1c(Cl)cccc1Cl
inactive: [1] | [2] | [3]

O=C(N[C@@H](Cc1ccccc1)[C@@H](O)C(=O)N1C[C@@H](O)[C@@H](O)C1)c1cc2cc(Cl)ccc2[nH]1
active: [4] 16 µM

CCCCC(CC)COC(=O)CC(C(=O)OCC(CC)CCCC)S(=O)(=O)O (stereo not drawn)
inactive: [6] | [12]
active: [5] 16.1 µM | [7] 25 µM | [8] 7.45 µM | [9] 36.6 µM | [4] 20.7 µM | [10] 6.08 µM | [11] 25 µM | [1] 6.35 µM | [13] 7.47 µM | [2] 14.6 µM | [14] 17.7 µM | [15] 10.5 µM | [16] 16.5 µM | [17] 35.5 µM

NS(=O)(=O)c1cc2c(cc1Cl)NCNS2(=O)=O
inactive: [9]

NCC1(Cc2noc(=O)[nH]2)CCCCC1
inactive: [18] | [19]
